The source made the active and inactive calls. Rule for the calls: active = hit-call score of the fitted dose curve at least 0.9, where 1 is the maximum; inactive = score below 0.9.
How the values were obtained:
[1] = read-out: C-C motif chemokine 2 (Homo sapiens) (UniProt P13500); test: BSK_KF3CT_MCP1: BioMAP Diversity Plus: KF3CT Assay for Monocyte Chemoattractant Protein 1 (MCP1/CCL2) Biomarker Activity (AID 2283073); conditions: primary human keratinocytes with fibroblasts; actives raise or lower the signal
Procedure, shortened: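 Human keratinocyte plus foreskin fibroblast primary co-culture exposed to chemical for 24 h. MCP-1 levels measured by ELISA. Bidirectional curve fitting relative to DMSO negative control as baseline.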

[2] = read-out: Matrix Metallopeptidase 9 (MMP9), MMP9 (gene 4318); test: BSK_KF3CT_MMP9: BioMAP Diversity Plus: KF3CT Assay for Matrix Metallopeptidase 9 (MMP9) Biomarker Activity (AID 2283074); conditions: primary human keratinocytes with fibroblasts; actives raise or lower the signal
Procedure, shortened: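 MMP-9 quantified by ELISA after 24 h chemical treatment of primary human skin keratinocyte/fibroblast co-cultures; gain or loss fitted against DMSO, with parallel SRB staining (0.1% SRB, 560 nm) for overt cytotoxicity.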

[3] = read-out: urokinase plasminogen activator (uPA), PLAU (gene 5328); test: BSK_KF3CT_uPA: BioMAP Diversity Plus: KF3CT Assay for urokinase plasminogen activator (uPA) Biomarker Activity (AID 2283075); conditions: primary human keratinocytes with fibroblasts; actives raise or lower the signal
Procedure, shortened: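 ELISA read-out of uPA 24 h after dosing human skin keratinocytes co-cultured with foreskin fibroblasts. Signal change fitted both ways relative to DMSO; sulforhodamine B on parallel cultures marks overt cytotoxicity.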

CD40, CD40 (gene 958) [4] = test: BSK_LPS_CD40: BioMAP Diversity Plus: LPS Assay for CD40 Biomarker Activity (AID 2283076); conditions: primary human HUVEC with PBMC; actives raise or lower the signal
Procedure, shortened: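 Primary human umbilical vein endothelial cells co-cultured with peripheral blood mononuclear cells, LPS-stimulated, were dosed with chemical and read 24 h later. CD40 levels were measured by ELISA and fitted bidirectionally against DMSO as negative control and baseline.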

[5] = read-out: E-selectin (Homo sapiens) (UniProt P16581); test: BSK_LPS_Eselectin: BioMAP Diversity Plus: LPS Assay for Eselectin Biomarker Activity (AID 2283077); conditions: primary human HUVEC with PBMC; actives raise or lower the signal
Procedure, shortened: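 Human umbilical vein endothelial cells co-cultured with peripheral blood mononuclear cells under LPS stimulation; E-selectin measured by ELISA 24 h after chemical dosing. Activity fitted bidirectionally against DMSO as negative control and baseline.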

[6] = read-out: Interleukin-8 (IL8), CXCL8 (gene 3576); test: BSK_LPS_IL8: BioMAP Diversity Plus: LPS Assay for Interleukin-8 (IL8) Biomarker Activity (AID 2283078); conditions: primary human HUVEC with PBMC; actives raise or lower the signal
Procedure, shortened: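 Human umbilical vein endothelial cells co-cultured with PBMC were stimulated with LPS; IL-8 levels were measured by ELISA 24 h after chemical dosing. Activity was fitted bidirectionally against DMSO as negative control and baseline.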

[7] = BSK_LPS_SRB: Viability Assessment in the BioMAP Diversity Plus: LPS Assay (AID 2283079); conditions: primary human HUVEC with PBMC;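 note: total protein by sulforhodamine B absorbance as a cytotoxicity measure; measured one day after compound addition; fitted in both directions against DMSO so loss or gain of signal counts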
Procedure, shortened: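 Human umbilical vein endothelial cells co-cultured with PBMC (LPS system) were dosed for 24 h. Total protein was stained with 0.1% sulforhodamine B after 10% TCA fixation, read at 560 nm, and fitted bidirectionally against DMSO baseline.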

[8] = read-out: Interleukin-1 alpha (IL1a), IL1A (gene 3552); test: BSK_LPS_IL1a: BioMAP Diversity Plus: LPS Assay for Interleukin-1 alpha (IL1a) Biomarker Activity (AID 2283080); conditions: primary human HUVEC with PBMC; actives raise or lower the signal
Procedure, shortened: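 Human umbilical vein endothelial cells co-cultured with peripheral blood mononuclear cells were LPS-stimulated and exposed to test chemicals for 24 h. IL-1 alpha was quantified by ELISA, with bidirectional curve fitting against DMSO as the negative control and baseline.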

[9] = read-out: Monocyte Chemoattractant Protein-1 (MCP1), CCL2 (gene 6347); test: BSK_LPS_MCP1: BioMAP Diversity Plus: LPS Assay for Monocyte Chemoattractant Protein-1 (MCP1) Biomarker Activity (AID 2283081); conditions: primary human HUVEC with PBMC; actives raise or lower the signal
Procedure, shortened: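 HUVEC plus PBMC co-culture (human primary cells, LPS system) exposed to test chemical for 24 h; MCP-1 measured by ELISA. Bidirectional curve fitting against DMSO baseline; parallel SRB total-protein staining flags overt cytotoxicity.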

[10] = BSK_LPS_PGE2: BioMAP Diversity Plus: LPS Assay for Prostaglandin E2 (PGE2) Biomarker Activity (AID 2283082); conditions: primary human HUVEC with PBMC; actives raise or lower the signal
Procedure, shortened: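 ELISA read-out of PGE2 from human umbilical vein endothelial cells co-cultured with peripheral blood mononuclear cells under LPS, 24 h post-dose. Gain or loss of signal scored relative to DMSO baseline.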

[11] = read-out: Macrophage colony-stimulating factor (MCSF), CSF1 (gene 1435); test: BSK_LPS_MCSF: BioMAP Diversity Plus: LPS Assay for Macrophage colony-stimulating factor (MCSF) Biomarker Activity (AID 2283083); conditions: primary human HUVEC with PBMC; actives raise or lower the signal
Procedure, shortened: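 Human umbilical vein endothelial cells co-cultured with peripheral blood mononuclear cells were exposed to compound for 24 h. M-CSF levels were measured by ELISA, and bidirectional curve fitting used DMSO as the negative control and baseline.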

[12] = read-out: Tissue Factor, F3 (gene 2152); test: BSK_LPS_TissueFactor: BioMAP Diversity Plus: LPS Assay for Tissue Factor Biomarker Activity (AID 2283084); conditions: primary human HUVEC with PBMC; actives raise or lower the signal
Procedure, shortened: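 Human umbilical vein endothelial cells co-cultured with peripheral blood mononuclear cells were dosed and stimulated with LPS. Cell-surface CD142 was quantified by ELISA at 24 h. Activity was fitted bidirectionally against DMSO baseline.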

[13] = read-out: Tumor necrosis factor (Homo sapiens) (UniProt P01375); test: BSK_LPS_TNFa: BioMAP Diversity Plus: LPS Assay for Tumour Necrosis Factor alpha (TNFa) Biomarker Activity (AID 2283085); conditions: primary human HUVEC with PBMC; actives raise or lower the signal
Procedure, shortened: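 HUVEC/PBMC co-culture, LPS-stimulated; 24 h post-dose; TNFa by ELISA; gain or loss of signal fitted bidirectionally vs DMSO baseline.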

[14] = read-out: Vascular cell adhesion molecule 1 (VCAM1), VCAM1 (gene 7412); test: BSK_LPS_VCAM1: BioMAP Diversity Plus: LPS Assay for Vascular cell adhesion molecule 1 (VCAM1) Biomarker Activity (AID 2283086); conditions: primary human HUVEC with PBMC; actives raise or lower the signal
Procedure, shortened: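 ELISA read-out of VCAM-1 at 24 h post-dosing in an LPS-driven HUVEC/PBMC primary human co-culture; gain or loss of signal fitted bidirectionally against DMSO baseline. Cytotoxicity tracked in parallel cultures by SRB total-protein staining.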

CD38, CD38 (gene 952) = test: BSK_SAg_CD38: BioMAP Diversity Plus: SAg Assay for CD38 Biomarker Activity (AID 2283087); conditions: primary human HUVEC with PBMC; actives raise or lower the signal
Procedure, shortened: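 Measures CD38 on a human endothelial/PBMC co-culture driven by SEB and TSST-1, 24 h after compound exposure, using ELISA with fluorescence detection; DMSO defines baseline for bidirectional curve fitting.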

CD40, CD40 (gene 958) [15] = test: BSK_SAg_CD40: BioMAP Diversity Plus: SAg Assay for CD40 Biomarker Activity (AID 2283088); conditions: primary human HUVEC with PBMC; actives raise or lower the signal
Procedure, shortened: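 Human umbilical vein endothelial cells co-cultured with PBMC; CD40 levels measured by ELISA with fluorescence read-out 24 h after chemical dosing. Gain or loss of signal fitted bidirectionally against DMSO baseline.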

CD69, CD69 (gene 969) = test: BSK_SAg_CD69: BioMAP Diversity Plus: SAg Assay for CD69 Biomarker Activity (AID 2283089); conditions: primary human HUVEC with PBMC; actives raise or lower the signal
Procedure, shortened: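 Primary human vascular co-culture (umbilical vein endothelium with peripheral blood mononuclear cells) exposed to test chemical for 24 h. CD69 levels quantified by fluorescence ELISA; DMSO served as negative control for bidirectional fitting.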

[16] = read-out: Monocyte Chemoattractant Protein-1 (MCP1), CCL2 (gene 6347); test: BSK_SAg_MCP1: BioMAP Diversity Plus: SAg Assay for Monocyte Chemoattractant Protein-1 (MCP1) Biomarker Activity (AID 2283090); conditions: primary human HUVEC with PBMC; actives raise or lower the signal
Procedure, shortened: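 Values derive from bidirectional fitting of ELISA-measured MCP1 against DMSO controls. Readings were taken 24 h after dosing human vascular endothelial cells co-cultured with peripheral blood mononuclear cells under superantigen stimulation.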

[17] = read-out: E-selectin (Homo sapiens) (UniProt P16581); test: BSK_SAg_Eselectin: BioMAP Diversity Plus: SAg Assay for Eselectin Biomarker Activity (AID 2283091); conditions: primary human HUVEC with PBMC; actives raise or lower the signal
Procedure, shortened: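 HUVEC co-cultured with PBMC, compound dosed then read at 24 h; E-selectin measured by ELISA. Activity fitted bidirectionally against DMSO as negative control and baseline.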

[18] = read-out: Monokine induced gamma interferon (MIG), CXCL9 (gene 4283); test: BSK_SAg_MIG: BioMAP Diversity Plus: SAg Assay for Monokine induced gamma interferon (MIG) Biomarker Activity (AID 2283092); conditions: primary human HUVEC with PBMC; actives raise or lower the signal
Procedure, shortened: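 Endothelial cells and PBMC were co-cultured, exposed to test chemicals, and sampled 24 h later. MIG was measured by ELISA, and responses were fitted in both directions relative to DMSO.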

Measured: outcome

Tumor necrosis factor (Homo sapiens), sequence (P01375 whole entry, looked up): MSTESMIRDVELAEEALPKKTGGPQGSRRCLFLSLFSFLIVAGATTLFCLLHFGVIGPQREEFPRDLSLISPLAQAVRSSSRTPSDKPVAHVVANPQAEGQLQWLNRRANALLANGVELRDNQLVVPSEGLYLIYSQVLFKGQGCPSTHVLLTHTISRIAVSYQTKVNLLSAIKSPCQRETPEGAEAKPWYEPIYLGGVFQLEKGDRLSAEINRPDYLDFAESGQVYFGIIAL
E-selectin (Homo sapiens), sequence (P16581 whole entry, looked up): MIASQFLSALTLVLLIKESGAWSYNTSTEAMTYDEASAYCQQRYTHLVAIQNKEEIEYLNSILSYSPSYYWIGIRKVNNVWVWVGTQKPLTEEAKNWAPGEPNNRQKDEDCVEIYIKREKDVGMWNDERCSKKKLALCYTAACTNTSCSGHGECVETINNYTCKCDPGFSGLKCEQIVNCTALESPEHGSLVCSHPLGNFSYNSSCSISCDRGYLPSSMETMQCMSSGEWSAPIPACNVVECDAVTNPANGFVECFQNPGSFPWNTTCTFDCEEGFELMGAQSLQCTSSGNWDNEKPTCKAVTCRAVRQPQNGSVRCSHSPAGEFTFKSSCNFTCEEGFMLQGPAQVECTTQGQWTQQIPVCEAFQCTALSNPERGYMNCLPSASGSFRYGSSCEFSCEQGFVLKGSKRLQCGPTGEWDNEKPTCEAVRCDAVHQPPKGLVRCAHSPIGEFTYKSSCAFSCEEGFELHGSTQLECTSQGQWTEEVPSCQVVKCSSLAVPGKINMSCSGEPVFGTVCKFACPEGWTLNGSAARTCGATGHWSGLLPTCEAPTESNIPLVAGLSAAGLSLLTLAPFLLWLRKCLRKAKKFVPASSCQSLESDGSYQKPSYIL

CCCCOCCO
inactive: all assays above

CCCCCCCCCCCCCCCS(=O)(=O)Oc1ccccc1
inactive: all assays above

CN(C)C=O
not listed: [13]
inactive: all other assays above

O=C(O)c1ccccc1C(c1ccc(O)cc1)c1ccc(O)cc1
not listed: [7]
inactive: all other assays above

COCC(C)OCC(C)O (configuration not stated)
not listed: [13]
inactive: all other assays above

Source: PubChem BioAssay (EPA / NIEHS)
